The text below walks through data of PubChem BioAssay AID488890 (Southern Research Specialized Biocontainment Screening …, 2010).

The campaign covered roughly 320,000 compounds. About 1,300 (0.41%) were called active. Not shown: some 3% with an inconclusive outcome. How the calls were made is not given here. A selection follows. Measured potencies and affinities stand elsewhere.

The nature of this assay: growth inhibition of non-replicating M. tuberculosis (AID 488890).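 Further: plate controls were DMSO cells for no effect and high antibiotic wells for full effect.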 The settings on record: Mycobacterium tuberculosis non-replicating, at 25 µM, stronger effect = higher value.
Turning to `CCCn1c(=O)c(C(=O)NNS(=O)(=O)c2ccc(Cl)cc2)c(O)c2ccccc21`, the inhibition is 30.4%.
Next, `COc1cc(/C=N\Nc2nncn2N)ccc1OC(C)=O`: 8.91%; `COc1ccc(S(=O)(=O)NC(CC(=O)NCCc2ccc(OC)c(OC)c2)c2ccco2)cc1` (centres undefined): -6.87%.
For the molecule `COCCSc1ccccc1C(=O)N1CCC(Cc2ccccc2)CC1`, the inhibition came out at 12.1%.
Next, `O=C(N/N=C/c1ccc([N+](=O)[O-])o1)c1ccc(O)cc1`: 76.5%; `O=C(N/N=C/c1ccncc1)c1sc2ccccc2c1Cl`: 67.1%; `CCN(CC)C(=O)Cn1cc(S(=O)(=O)CC(=O)Nc2ccc(F)cc2)c2ccccc21`: -1.96%.
Next, `C/C(=N\Nc1ccccc1)c1c(O)cc(C)oc1=O`: 54.3%.
For `CCCCCC(=O)c1ccc(O)cc1O` the value was 44.3%; for `CCc1ccccc1N/N=C(/C)c1c(O)cc(C)oc1=O`, 19.8%.
With `C/C(=N\NC(=O)c1ccccc1[N+](=O)[O-])c1c(O)cc(C)oc1=O`, the inhibition came out at 11.3%.
Turning to `CCCCCCCCC(=O)N/N=C(\C)c1ccco1`, the inhibition was -9.44%.
For `C/C(=N\NC(=O)c1cccnc1)c1c(O)cc(C)oc1=O` the value was -4.46%; for `C/C(=N\NC(=O)c1ccccc1O)c1c(O)cc(C)oc1=O`, 76.5%.
Next, `CCc1ccc(OCC(=O)N/N=C(\C)c2ccc(O)cc2O)cc1`: 69%.
Next, `C/C(=C\c1ccccc1)CN1CCC(C(=O)N2CCCC(C)C2)CC1` (centres undefined): 22.3%; `COc1ccc(S(=O)(=O)N(C)C[C@H]2Oc3ccc(NS(=O)(=O)c4cn(C)cn4)cc3C(=O)N([C@H](C)CO)C[C@@H]2C)cc1`: -5.84%.
In the case of `O=C(CCc1nnc2ccc(NCc3ccco3)nn12)N1CCN(c2ccccc2F)CC1`, the inhibition is 28.5%.
Next, `O=C(COc1ccccc1)Nc1ccc(Cl)cc1Cl`: 72.1%; `Cn1cnc2cc(NS(=O)(=O)c3ccc(Br)cc3)ccc21`: -3.25%; `O=C(CCC(=O)c1ccc(F)cc1)OCc1nnc(-c2ccc([N+](=O)[O-])cc2)o1`: 37%.
Next, `Cc1cc(C(=O)N/N=C2\CCCc3ccccc32)c(C)o1`: 8.07%.
For `CC(C)c1ccc2[nH]c3c(c2c1)[C@@H]1CCN2C(=O)CCC[C@H](C3)[C@H]12` the value was 18.1%.
With `Cc1c(NS(=O)(=O)c2ccc(N=NN(C)C)cc2)c(=O)n(-c2ccccc2)n1C`, the inhibition was -13.3%.
Next, `COc1ccc2sc(-c3ccccc3OC)c(-c3ccc4c(c3)OCCO4)c2c1`: 17.4%; `O=C1NC(=O)/C(=C/c2ccco2)N1`: -3.62%.
Next, `CSc1c2c(nc3ncnn13)CCC2`: -27.5%; `Cc1ccc(C(=O)N2N=C(c3ccccc3)CC2(O)C(F)(F)F)o1` (centres undefined): 58.8%; `CC(C)CC1=NN(C(=O)c2ccncc2)C(O)(C(F)(F)F)C1` (centres undefined): 47.5%.
For `O=C(c1ccco1)N1N=C(c2ccc(Br)cc2)CC1(O)C(F)(F)F` (centres undefined) the value was 29.3%; for `Cc1ccc(C2=NN(C(=O)c3ccco3)C(O)(C(F)(F)F)C2)cc1` (centres undefined), 71.2%.
For the molecule `CCOC(=O)/C(=N\Nc1ccccc1Cl)N1CCN(c2ccccc2OC)CC1`, the inhibition was determined as 19%.
For `c1ccc(-n2cnc3cc(NCc4cccs4)ccc32)cc1` the value was 28.9%; for `Cc1ccc(C(=O)O)c(C(=O)Nc2nc3ccccc3s2)c1`, 11.2%; for `COc1ccc2nc(NC(=O)c3ccccc3-c3ccccc3C(=O)O)sc2c1`, 76.6%.
Consider `O=C(COC(=O)c1ccccc1C(=O)c1ccccc1)NCc1ccc(F)cc1`, for which the inhibition was 31.8%.
Next, `O=C(CCc1ccccc1)N1CCN(c2ccc(F)cc2)CC1`: 73.8%; `O=C(CCC(=O)N1CCN(c2ccccc2F)CC1)N1CCN(c2ccccc2)CC1`: 45%.
Next, `COC(=O)c1ccccc1NC(=O)CN1C(=O)CSC1=O`: -0.76%.
Next, `COCCNCC(O)CON=C1c2ccccc2-c2ccccc21` (centres undefined): 54.3%.
For the molecule `CC(C)(C)NCC(O)CON=C1c2ccccc2-c2ccccc21` (centres undefined), the inhibition stood at 65.3%.
Next, `COc1ccc(-c2csc3ncnc(N4CCN(c5cccc(C)c5C)CC4)c23)cc1`: 11.9%; `O=C(NCCN1CCOCC1)C1CCN(S(=O)(=O)N2CCCCC2)CC1`: -2.95%; `CCOC(=O)N1CCN(S(=O)(=O)c2ccc(C(=O)N(CCCN(C)C)c3nc4ccc(OC)cc4s3)cc2)CC1`: 3.45%.
For `COc1ccc(OC)c(N/C(C)=C/C(=O)c2ccncc2)c1` the value was 0%.
Next, `C/C(=C\C(=O)c1ccccc1)Nc1ccc(O)cc1`: 29.4%.
Take `COc1ccc(C(=O)c2c3ccc(OC)cc3[n+]([O-])n2Cc2ccc(C(N)=O)cc2)cc1`: the inhibition is 17.1%.
Regarding `COc1ccc(-c2nnc(SCC(=O)N(C)C3CCS(=O)(=O)C3)n2C(C)C)cc1` (centres undefined), the inhibition was -12.8%.
Next, `Cc1ccc(C2=N/C(=C\N3CCCCC3)C(=O)O2)cc1`: 21.3%; `CC1=N/C(=C/c2cccnc2)C(=O)O1`: -16.7%.
On to `COc1ccccc1C(c1c(N)n(C)c(=O)n(C)c1=O)C(C)[N+](=O)[O-]` (centres undefined), for which the inhibition is 53%.
For `COc1cc(C(C[N+](=O)[O-])c2c(N)n(C)c(=O)n(C)c2=O)ccc1O` (centres undefined), the inhibition is 23.3%.
Next, `COc1ccc(CCN(C)Cc2ccncc2)cc1OC`: 1.96%.
For `O=C(Nc1cccc2cccnc12)c1ccc2c(c1)OCCO2` the value was 16.4%.
For `O=[N+]([O-])c1ccc(Oc2cccc3cccnc23)c([N+](=O)[O-])c1` the value was 72%.
Take `COc1ccccc1OC(=O)c1ccc(C)c(S(=O)(=O)N2CCOCC2)c1`: the inhibition came to 16.8%.
Consider `O=C(Nc1ncccc1O)c1ccc2c(c1)OCCO2`, for which the inhibition was -9.11%.
Consider `O=C(Nc1cccc2cccnc12)c1cccc([N+](=O)[O-])c1`, for which the inhibition was determined as 14.7%.
Next, `COc1ccc(OC(=O)c2ccc(OC)c(S(=O)(=O)N3CCOCC3)c2)cc1`: 21.9%; `Cc1ccc(S(=O)(=O)NCc2cccnc2)cc1C`: 3.38%.
Next, `Cn1c(SCc2nc3ccccc3[nH]2)nnc1-c1cnccn1`: 11%; `COc1ccc(CCNC(=O)C2CCN(C(=O)c3ccc(Br)cc3)CC2)cc1OC`: -3.89%.
For `CCOC(=O)Cn1c(=O)oc2ccc(C)cc21` the value was 16.3%; for `CCn1cc(/C=N/NC(=O)c2ccc3c(c2)OCO3)c(C)n1`, -8.38%; for `CCN(CC)C(=O)c1sc2nc(Cc3ccccc3)[nH]c(=O)c2c1C`, 11%.
Regarding `O=C(Nc1ccc(S(=O)(=O)Nc2ncccn2)cc1)C1=NN(c2ccccc2)C(=O)CC1`, the inhibition turned out to be 36.2%.
Next, `O=C(N/N=C/c1ccc(N2CCOCC2)cc1)C1CC1`: 3.95%; `COC1CCCN(Cc2c(C(=O)N3CCN(C4CCCCC4)CC3)nc3ccccn23)C1` (centres undefined): 6.53%.
For the molecule `O=C(C1=C[C@H](c2ccc(C(F)(F)F)cc2)C[C@H](OCc2ccc(CO)cc2)O1)N1CCCCCCC1`, the inhibition came to 23%.
